PubChem BioAssay (Tox21)
Inconclusive results are not listed. A call without a number means that no potency is given here. Values without a mark were called inactive. The source made the active and inactive calls. Unless noted, calls come from the whole dose curve; as a rule, active = well fitted curve in the direction sought with a large enough effect in the repeat runs; inconclusive = weak or mixed curves; inactive = no such curve, though single readings can be large; an effect the other way counts as inactive or inconclusive.

How the values were obtained:
[1] = qHTS assay to identify small molecule antagonists of the peroxisome proliferator-activated receptor delta (PPARd) signaling pathway - cell viability counter screen (AID 743213); note: nearly all actives have a fitted effect of over 50% in size
Procedure, shortened: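 In this counter screen, HEK293H cells carrying a UAS-beta-lactamase reporter are co-treated with test compounds and 300 nM L165041 (final) for 17 h at 37 C; cell viability is quantified by CellTiter-Glo luminescence.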

[2] = qHTS assay to identify small molecule antagonists of the farnesoid-X-receptor (FXR) signaling pathway - cell viability counter screen (AID 743221; active = well fitted cell-killing curve with a large enough effect in the repeat runs, not every such curve was filed as active; note: nearly all actives have a fitted effect of over 50% in size; note: potency is the fitted concentration of half-maximal effect)
Procedure, shortened: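 CellTiter-Glo, 30 min RT, luminescence; same wells as the LiveBLAzer FRET read. Cells: FXR-UAS-bla HEK 293T. Treatment: compound with chenodeoxycholic acid 50 uM final, 16 h at 37 C.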

[3] = target: Vitamin D3 receptor (Homo sapiens) (UniProt P11473); assay: qHTS assay to identify small molecule antagonists of the vitamin D receptor (VDR) signaling pathway (AID 743223; active = well fitted inhibition curve with a large enough effect in the signal ratio in the repeat runs, not every such curve was filed as active; the % refers to the signal ratio)
Procedure, shortened: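 After VDR-bla cells are plated and left 4 h at 37C, DMSO-dissolved compounds and 3 nM (final) calcitriol agonist are added. Incubation continues 16 h at 37C; FRET beta-lactamase substrate then develops 2 h at room temperature.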

[4] = qHTS assay to identify small molecule agonists of the vitamin D receptor (VDR) signaling pathway - cell viability counter screen (AID 743224); note: nearly all actives have a fitted effect of over 50% in size; note: potency is the fitted concentration of half-maximal effect
Procedure, shortened: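 Cytotoxicity counter screen: VDR-bla cells, 16 h compound exposure at 37C, 5% CO2; CellTiter-Glo luminescence, 30 min RT, same wells as bla read.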

[5] = qHTS assay to identify small molecule antagonists of the vitamin D receptor (VDR) signaling pathway - cell viability counter screen (AID 743225); note: nearly all actives have a fitted effect of over 50% in size; note: potency is the fitted concentration of half-maximal effect
Procedure, shortened: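 Cytotoxicity toward the VDR-bla HEK 293T line was scored by ATP-based CellTiter-Glo luminescence, read in the wells already used for the beta-lactamase readout after 16 h compound treatment under 3 nM 1-alpha,25-dihydroxyvitamin D3 stimulation.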

[6] = qHTS assay to identify small molecule agonists of the NFkB signaling pathway - cell viability counter screen (AID 1159515; calls by dose curve; note: nearly all actives have a fitted effect of over 55% in size; note: potency is the fitted concentration of half-maximal effect)
Procedure, shortened: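 ME-180 NFkB-bla cells, 2,000/well; overnight attach; compound 5 hr, 37 C/5% CO2; LiveBLAzer substrate 1.5 hr RT; then CellTiter-Glo in same wells, 30 min RT, luminescence read.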

[7] = qHTS assay to identify small molecule agonists of the endoplasmic reticulum stress response signaling pathway (AID 1159516; active = well fitted activation curve with a large enough effect in the signal ratio in the repeat runs, not every such curve was filed as active; the % refers to the signal ratio; note: potency is the fitted concentration of half-maximal effect)
Procedure, shortened: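 HeLa ESRE-bla reporter line; cpd 5 h, 37 C/5% CO2; LiveBLAzer B/G FRET substrate 2 h RT; ex 405, em 460/530 nm.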

[8] = qHTS assay to identify small molecule antagonists of the retinoid-related orphan receptor gamma (ROR-gamma) signaling pathway - cell viability counter screen (AID 1159520); note: nearly all actives have a fitted effect of over 50% in size
Procedure, shortened: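 Cytotoxicity was read from cellular ATP (CellTiter-Glo luminescence) after 16 hr at 37 C with 1 uM doxycycline induction. The inducer was added 2 hr after compound transfer to Tet-on ROR gamma CHO cells.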

[9] = qHTS assay to identify small molecule agonists of the AP-1 signaling pathway - cell viability counter screen (AID 1159525; calls by dose curve; note: nearly all actives have a fitted effect of over 55% in size)
Procedure, shortened: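 Intracellular ATP by Cell Titer Glo luminescence (30 min, RT) in the same ME-180 AP-1-bla wells after the 5 h compound exposure at 37 °C. Normalised to tetra n-octyl ammonium bromide and DMSO controls.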

[10] = qHTS assay to identify small molecule agonists of the AP-1 signaling pathway (AID 1159526; calls by dose curve)
[11] = qHTS assay to identify small molecule agonists of the peroxisome proliferator-activated receptor delta (PPARd) signaling pathway - cell viability counter screen (AID 743211); note: nearly all actives have a fitted effect of over 55% in size; note: potency is the fitted concentration of half-maximal effect
Procedure, shortened: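 Multiplexed format: after the 2 h room-temperature LiveBLAzer B/G FRET step, CellTiter-Glo was added to the same wells. Luminescence after 30 min gave cell viability; compound exposure was 17 h at 37C.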

[12] = target: Retinoic acid receptor RXR-alpha (Homo sapiens) (UniProt P19793); assay: qHTS assay to identify small molecule agonists of the RXR signaling pathway (AID 1159527; calls by dose curve; note: nearly all actives have a fitted effect of over 35% in size; note: potency is the fitted concentration of half-maximal effect)
Procedure, shortened: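 Reporter activation is measured as beta-lactamase activity via FRET substrate cleavage (emission 460/530 nm) in HEK 293T cells expressing an RXR-alpha-driven bla construct, following 16 hr compound exposure at 37 C.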

[13] = target: Peroxisome proliferator-activated receptor delta (Homo sapiens) (UniProt Q03181); assay: qHTS assay to identify small molecule antagonists of the peroxisome proliferator-activated receptor delta (PPARd) signaling pathway (AID 743215; active = well fitted inhibition curve with a large enough effect in the signal ratio in the repeat runs, not every such curve was filed as active; the % refers to the signal ratio;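 note: cells stimulated with agonist L165041 at 300 nM final during compound exposure; series mostly up to about 62 µM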)
Procedure, shortened: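 HEK293H GeneBLAzer PPARd UAS-bla reporter cells; cpd + L165041 300 nM final, 17 h 37 C; LiveBLAzer B/G FRET substrate 2 h RT; fluorescence intensity read-out. Antagonist mode.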

[14] = target: Bile acid receptor (Homo sapiens) (UniProt Q96RI1); assay: qHTS assay to identify small molecule antagonists of the farnesoid-X-receptor (FXR) signaling pathway (AID 743217; active = well fitted inhibition curve with a large enough effect in the signal ratio in the repeat runs, not every such curve was filed as active; the % refers to the signal ratio)
Procedure, shortened: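 Read-out: beta-lactamase FRET fluorescence (LiveBLAzer B/G substrate, 2 h, room temperature) in GeneBLAzer FXR-UAS-bla HEK 293T cells. Compounds were co-dosed with 50 uM chenodeoxycholic acid (final) and incubated 16 h at 37 °C.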

[15] = qHTS assay to identify small molecule agonists of the farnesoid-X-receptor (FXR) signaling pathway - cell viability counter screen (AID 743218); note: nearly all actives have a fitted effect of over 45% in size; note: potency is the fitted concentration of half-maximal effect
Procedure, shortened: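 Luminescence from CellTiter-Glo, read after 30 min at RT, reports viability of GeneBLAzer FXR-UAS-bla HEK 293T cells treated 16 h with compounds in the wells used for the beta-lactamase reporter.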

[16] = target: Bile acid receptor (Homo sapiens) (UniProt Q96RI1); assay: qHTS assay to identify small molecule agonists of the farnesoid-X-receptor (FXR) signaling pathway (AID 743220; active = well fitted activation curve with a large enough effect in the signal ratio in the repeat runs, not every such curve was filed as active; the % refers to the signal ratio)
Procedure, shortened: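 FXR-UAS-bla HEK 293T cells carrying a UAS-driven beta-lactamase reporter were plated for 5 h at 37C/5% CO2, then exposed to DMSO-dissolved Tox21 10K compounds for 16 h at 37C. A LiveBLAzer B/G FRET substrate was loaded for 2 h at room temperature before fluorescence reading.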

[17] = target: Nuclear receptor ROR-gamma (Homo sapiens) (UniProt P51449); assay: qHTS assay to identify small molecule antagonists of the retinoid-related orphan receptor gamma (ROR-gamma) signaling pathway (AID 1159521; note: nearly all actives have a fitted effect of over 50% in size; note: potency is the fitted concentration of half-maximal effect)
Procedure, shortened: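 Readout: ONE-Glo luciferase luminescence, 30 min at room temperature. System: Tet-on RORγ CHO, RORE-LUC. Sequence: compound 2 h, doxycycline 1 uM final, 16 h at 37 C.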

[18] = target: Peroxisome proliferator-activated receptor delta (Homo sapiens) (UniProt Q03181); assay: qHTS assay to identify small molecule agonists of the peroxisome proliferator-activated receptor delta (PPARd) signaling pathway (AID 743212; calls by dose curve; note: potency is the fitted concentration of half-maximal effect)
Procedure, shortened: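 Beta-lactamase reporter readout: a ratiometric FRET signal from the LiveBLAzer substrate after 2 h at room temperature. Compound exposure at 37 °C in PPARδ-bla HEK293H cells driven by an upstream activator sequence.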

[19] = target: Vitamin D3 receptor (Homo sapiens) (UniProt P11473); assay: qHTS assay to identify small molecule agonists of the vitamin D receptor (VDR) signaling pathway (AID 743222; calls by dose curve; note: potency is the fitted concentration of half-maximal effect)
Procedure, shortened: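 Beta-lactamase reporter readout (LiveBLAzer B/G FRET, 2 h RT) in VDR-bla cells after 16 h compound treatment at 37C, 5% CO2; cells pre-incubated 4 h before pin transfer of DMSO solutions.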

Chain of Retinoic acid receptor RXR-alpha (Homo sapiens) (P19793 whole entry, looked up): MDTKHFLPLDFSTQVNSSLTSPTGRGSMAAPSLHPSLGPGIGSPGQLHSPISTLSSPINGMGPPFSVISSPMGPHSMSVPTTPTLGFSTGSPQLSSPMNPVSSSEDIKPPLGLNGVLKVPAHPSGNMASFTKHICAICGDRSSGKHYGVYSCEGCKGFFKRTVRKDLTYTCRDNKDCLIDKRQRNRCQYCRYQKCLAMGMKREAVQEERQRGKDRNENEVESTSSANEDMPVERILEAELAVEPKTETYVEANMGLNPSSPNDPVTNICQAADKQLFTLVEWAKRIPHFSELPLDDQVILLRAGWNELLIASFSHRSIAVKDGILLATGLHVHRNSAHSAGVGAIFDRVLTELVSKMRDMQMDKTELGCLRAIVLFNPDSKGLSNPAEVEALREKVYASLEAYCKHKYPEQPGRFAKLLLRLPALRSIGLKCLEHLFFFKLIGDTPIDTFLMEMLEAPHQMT
Chain of Peroxisome proliferator-activated receptor delta (Homo sapiens) (Q03181 whole entry, looked up): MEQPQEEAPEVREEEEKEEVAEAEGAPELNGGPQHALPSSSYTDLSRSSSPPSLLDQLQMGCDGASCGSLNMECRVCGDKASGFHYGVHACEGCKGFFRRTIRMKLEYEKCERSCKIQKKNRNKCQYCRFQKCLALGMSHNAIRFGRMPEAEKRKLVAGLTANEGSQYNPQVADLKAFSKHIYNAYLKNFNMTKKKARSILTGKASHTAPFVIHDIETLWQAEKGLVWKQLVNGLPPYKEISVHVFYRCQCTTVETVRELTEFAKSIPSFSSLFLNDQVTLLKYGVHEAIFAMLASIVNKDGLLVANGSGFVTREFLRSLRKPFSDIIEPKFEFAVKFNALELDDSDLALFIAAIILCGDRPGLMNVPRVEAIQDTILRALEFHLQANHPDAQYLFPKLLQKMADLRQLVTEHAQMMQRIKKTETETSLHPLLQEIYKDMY
Chain of Bile acid receptor (Homo sapiens) (Q96RI1 whole entry, looked up): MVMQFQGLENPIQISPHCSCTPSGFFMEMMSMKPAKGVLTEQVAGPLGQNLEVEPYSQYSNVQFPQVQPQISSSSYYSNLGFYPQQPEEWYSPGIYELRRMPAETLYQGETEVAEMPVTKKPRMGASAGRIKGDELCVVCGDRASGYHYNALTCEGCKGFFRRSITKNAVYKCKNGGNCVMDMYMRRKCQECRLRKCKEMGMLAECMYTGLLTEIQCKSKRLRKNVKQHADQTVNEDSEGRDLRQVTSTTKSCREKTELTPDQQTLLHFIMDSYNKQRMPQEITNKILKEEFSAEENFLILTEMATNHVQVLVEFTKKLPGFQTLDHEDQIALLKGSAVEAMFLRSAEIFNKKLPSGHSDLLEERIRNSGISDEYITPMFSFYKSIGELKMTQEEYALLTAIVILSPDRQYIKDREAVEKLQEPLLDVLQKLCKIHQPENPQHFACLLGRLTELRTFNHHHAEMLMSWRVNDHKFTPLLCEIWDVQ
Chain of Vitamin D3 receptor (Homo sapiens) (P11473 whole entry, looked up): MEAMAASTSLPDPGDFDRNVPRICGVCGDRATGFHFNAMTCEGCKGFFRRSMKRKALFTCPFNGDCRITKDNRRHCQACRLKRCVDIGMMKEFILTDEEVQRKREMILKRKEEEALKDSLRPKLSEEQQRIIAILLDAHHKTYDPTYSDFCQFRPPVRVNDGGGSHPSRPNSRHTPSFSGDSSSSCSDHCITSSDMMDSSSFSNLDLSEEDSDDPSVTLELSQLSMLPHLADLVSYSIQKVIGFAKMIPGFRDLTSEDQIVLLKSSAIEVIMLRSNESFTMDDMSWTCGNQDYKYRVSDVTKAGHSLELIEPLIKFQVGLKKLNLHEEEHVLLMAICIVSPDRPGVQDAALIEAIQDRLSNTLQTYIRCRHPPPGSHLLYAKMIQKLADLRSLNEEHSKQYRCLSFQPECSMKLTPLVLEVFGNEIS

Structure (SMILES) | Potency [1] | Potency [2] | Potency [3] | Potency [4] | Potency [5] | Potency [6] | Potency [7] | Potency [8] | Potency [9] | Potency [10] | Potency [11] | Potency [12] | Potency [13] | Potency [14] | Potency [15] | Potency [16] | Potency [17] | Potency [18] | Potency [19]
C=CC(=O)OCCOC(=O)C=C | inactive | inactive | inactive | inactive | inactive | inactive | inactive | inactive | inactive | inactive |  |  |  |  |  |  |  |  | 
CC1=CCC(=C(C)C)CC1 |  | inactive |  | inactive | inactive | inactive | inactive | inactive | inactive | inactive | inactive | inactive |  |  |  |  |  |  | 
O=C1CCc2cc(OCCCCc3nnnn3C3CCCCC3)ccc2N1 | inactive | inactive | inactive | inactive | inactive | inactive | inactive | inactive | inactive | inactive | inactive |  | inactive | inactive | inactive | inactive |  |  | 
CCC(C)[O-].CCC(C)[O-].CCOC(=O)/C=C(/C)[O-].[Al+3] | inactive | inactive |  | inactive | inactive | inactive | inactive | inactive | inactive | inactive | inactive |  |  |  | inactive |  |  |  | 
CCC(=O)OC(=O)CC | inactive | inactive |  | inactive | inactive | inactive | inactive | inactive | inactive | inactive | inactive |  | inactive | inactive |  | inactive | inactive |  | 
Cc1cc(-c2ccc(N=Nc3cc(S(=O)(=O)O)c4ccccc4c3N)c(C)c2)ccc1N=Nc1cc(S(=O)(=O)O)c2ccccc2c1N |  | inactive |  |  |  | inactive | inactive | inactive | inactive | inactive |  | inactive |  |  |  |  | 30.8 µM (active) | inactive | inactive
O=S(=O)(O)c1ccc(Nc2nc(Nc3ccc(/C=C/c4ccc(Nc5nc(Nc6ccc(S(=O)(=O)O)cc6)nc(N(CCO)CCO)n5)cc4S(=O)(=O)O)c(S(=O)(=O)O)c3)nc(N(CCO)CCO)n2)cc1 | inactive | inactive |  | inactive | inactive | inactive | 37.1 µM (active) | inactive | inactive |  | inactive | 26.3 µM (active) |  |  |  |  | inactive | 33.1 µM (active) | 13.2 µM (active)
CC(CCc1ccccc1)NCC(O)c1ccc(O)c(C(N)=O)c1 (centres undefined) |  | inactive |  |  |  | inactive | inactive | inactive | inactive |  | inactive | inactive | inactive |  | inactive | inactive | inactive |  | 
OCC(F)(F)F |  | inactive | inactive |  | inactive | inactive | inactive | inactive | inactive |  | inactive | inactive | inactive | inactive | inactive | inactive | inactive | inactive | inactive
Cc1cccc2cccnc12 | inactive | inactive | inactive |  | inactive | inactive | inactive | inactive | inactive | inactive | inactive | inactive | inactive |  | inactive |  |  |  | inactive
O=C1CCc2ccc(OCCCCN3CCN(c4cccc(Cl)c4Cl)CC3)cc2N1 |  | 16.8 µM (active) |  | 11.9 µM (active) | 10.7 µM (active) | 26.8 µM (active) | inactive | inactive | inactive |  | 11.9 µM (active) |  |  |  | 13.3 µM (active) | inactive |  |  | 
CN1CCN2c3ccccc3Cc3ccccc3C2C1 (centres undefined) |  |  | inactive | inactive | inactive | inactive | inactive | inactive | inactive |  |  | inactive |  |  | inactive |  | inactive |  | inactive
CCO[Si](OCC)(OCC)OCC | inactive | inactive | inactive | inactive | inactive | inactive | inactive | inactive | inactive | inactive | inactive |  |  |  | inactive |  | inactive |  | inactive
COc1cc(/C=C/c2ccccc2)oc(=O)c1 | inactive | inactive | inactive |  | inactive | inactive | inactive | inactive | inactive | inactive | inactive |  | inactive |  | inactive |  | inactive |  | 
C#C[C@]1(O)CC[C@H]2[C@@H]3[C@H](C)CC4=C(CCC(=O)C4)[C@H]3CC[C@@]21C |  | inactive | inactive |  | inactive | inactive | inactive | inactive | inactive | inactive |  |  |  |  | inactive |  |  |  | inactive
CCCCCc1ccc(Cl)cc1 | inactive | inactive |  | inactive | inactive | inactive | inactive |  | inactive | inactive | inactive | inactive | inactive | inactive | inactive |  | inactive | inactive | inactive
CC/C=C\CCCCCO | inactive | inactive | inactive | inactive | inactive | inactive | inactive | inactive | inactive | inactive | inactive |  | inactive |  | inactive |  | inactive | inactive | inactive
